# Bioassay records deposited in PubChem BioAssay by several laboratories.
# Bead autofluor: counter-screen for toxin protease inhibitors: compound fluorescence. compound autofluorescence counterscreen, microsphere flow cytometry; stronger effect = higher value. fluorescence intensity (concentration not given with the values). actives 3.1% (n = 360,000). AID 624483; in the data active = fluorescence intensity above about 16000; inconclusive = no clear call, values can overlap the other calls
# Anthrax LF inh2: blocks Bacillus anthracis lethal factor protease; P15917; multiplex microsphere protease cleavage assay, LF; inhibition, % at 10 µM; actives 0.12% (n = 360,000); AID 588501; note: plate controls were buffer without enzyme for full effect and enzyme alone for no effect
# GDH-TPI counter: counter-screen for M. tuberculosis FBA inhibitors: GDH-TPI coupled enzymes | actives 1.2% (n = 360,000) | AID 588335 | inhibition, % at 4.8 µM | GDH-TPI coupled enzyme counterscreen, NADH absorbance; in the data active = inhibition above about 30%;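 note: 0% = DMSO wells and 100% = wells lacking the enzyme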
# FBA Mtb inh: inhibitors of M. tuberculosis fructose-bisphosphate aldolase; P9WQA3; purified M. tuberculosis FBA, fluorescence read-out; inhibition, % at 1 µM; actives 2.3% (n = 360,000); AID 588726; in the data active = inhibition above about 27%;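 note: 0% = vehicle and 100% = reference inhibitor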
# Target sequence (P9WQA3 whole entry, looked up): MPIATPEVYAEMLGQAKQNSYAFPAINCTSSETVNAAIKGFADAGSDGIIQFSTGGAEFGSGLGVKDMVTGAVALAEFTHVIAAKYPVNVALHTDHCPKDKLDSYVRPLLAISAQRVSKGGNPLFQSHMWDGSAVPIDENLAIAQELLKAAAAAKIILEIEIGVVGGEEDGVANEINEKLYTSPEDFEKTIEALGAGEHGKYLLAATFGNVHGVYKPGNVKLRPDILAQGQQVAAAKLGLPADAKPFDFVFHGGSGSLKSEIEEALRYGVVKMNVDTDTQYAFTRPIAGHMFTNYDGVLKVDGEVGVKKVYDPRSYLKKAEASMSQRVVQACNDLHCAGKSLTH
# BoNT-F LC inh: blocks Botulinum neurotoxin F light chain protease. Multiplex microsphere protease cleavage assay, flow cytometry. inhibition, % at 10 µM. actives 0.22% (n = 360,000). AID 588497; in the data active = inhibition above about 35%, passing the limit was not always enough; inconclusive = no clear call, values can overlap the other calls; note: plate controls were buffer without enzyme for full effect and enzyme alone for no effect
# BoNT-A LC inh2: BoNT A light chain protease inhibition. multiplex microsphere protease substrate cleavage, flow cytometry. inhibition, % at 10 µM. actives 0.17% (n = 360,000); note: plate controls were buffer without enzyme for full effect and enzyme alone for no effect
# Active calls of the source: *; ? = inconclusive; · = not tested or not shown; + = active, no number. Only some compounds are listed: those with a hit (about 6.6% of all), similar ones and a draw of the others. Cut-off read from the data, not from the text of the source, unless noted: active = inhibition above about 30%; inconclusive = no clear call, values can overlap the other calls; inactive = below that.
SMILES,Bead autofluor,Anthrax LF inh2,GDH-TPI counter,FBA Mtb inh,BoNT-F LC inh,BoNT-A LC inh2
O=C(O)CCn1c2ccccc2c2nc3ccccc3nc21,·,·,31.4*,-0.6,·,·
Cc1cc(C)n2cc(CSc3nnnn3-c3ccccc3C)nc2n1,3762,-3.1,-3.9,7.4,1.2,0.5
O=C(c1ccccc1)N(C1=NCCCCS1)c1ccccc1,6714,-3.9,4.5,1.4,-3.9,1.1
COC(=O)C(C)Oc1cc(OC(C)C(=O)OC)c2c(C)c(Cl)c(=O)oc2c1 (stereo not drawn),3938,0.7,11.4,+,0.6,0.1
CSc1nc2nc(Cl)c(Cl)nc2[nH]1,4053,-0.6,37.2*,+,-1.9,-0.5
CCOc1c(Cl)cc(CNCC(C)C)cc1OC,24375*,-3.1,0.7,-0.6,-7.3,?
O=C1/C(=C/c2cccc([N+](=O)[O-])c2)N2CCC1CC2,2260,1.4,-0.7,1.9,3.1,0.7
O=C(Nc1ccc(C(=O)N2CCOCC2)cc1)Nc1cccc2ccccc12,4561,-5.2,-1.3,6.2,-5.9,-0.5
CCOC(=O)N1CCC(NC(=O)c2cccn3c(=O)c4cc(Br)ccc4nc23)CC1,18434*,0.0,16.8,1.2,6.0,2.6
Cc1cc(C)n2nc(C)c(Br)c2n1,2275,0.9,-0.8,4.0,-5.5,0.2
CC1CN(c2oc(-c3ccccc3Cl)nc2C#N)CC(C)O1 (stereo not drawn),3013,-4.2,-1.7,5.5,-13.5,-0.8
O=C1/C(=C\c2ccc(Cl)c(Cl)c2)N2CCC1CC2,3325,31.6*,20.0,0.4,?,-5.8
Nc1c(C(=O)NCCN2CCOCC2)c2nc3ccccc3nc2n1-c1ccc2c(c1)OCO2,7073,4.1,21.7,3.8,1.6,?
CCOC(=O)c1[nH]c2cc3c(cc2c1NC(=O)CN1CCC(C)CC1)OCO3,4129,-3.4,29.0,152.9*,?,0.7
COc1ccc(S(=O)(=O)NCCSCc2ccccc2C)cc1Br,16146*,-1.6,2.9,-0.6,-0.3,1.1
CCCCNC(=O)c1ccc(CS(=O)(=O)Cc2ccccc2F)o1,4914,-6.4,1.3,7.3,1.3,-1.5
CCOc1ccc(-c2cc(CCCC(=O)NCCc3ccc(OC)c(OC)c3OC)no2)cc1,22608*,-1.7,-3.7,-0.6,-0.8,0.5
COC(=O)c1sccc1NC(=O)c1ccc(C)o1,4838,-1.1,8.0,0.0,-14.1,0.2
COc1cc(C)nc(Nc2nc(C)c(C(C)=O)s2)n1,4508,3.1,34.8*,-3.1,0.5,0.5
O=C(NCC1CCCO1)c1ccc(Br)o1 (stereo not drawn),4361,-2.2,2.5,2.7,-0.4,-0.4
Cc1cc(C(=O)CN2C(=O)NC(Cc3c[nH]c4ccccc34)C2=O)c(C)n1C (stereo not drawn),23788*,-4.4,21.8,1.5,-8.6,-4.2
O=C(CNC(=O)c1ccc(C(F)(F)F)cc1)NC1CC1,3806,-4.1,0.8,-1.0,-3.3,-0.3
CN(c1ccccc1)C(c1ccc(F)cc1)c1nnnn1CC1CCCO1 (stereo not drawn),16681*,-0.7,14.0,-0.5,-1.7,-0.1
CCc1nc(C)cc(N)c1OCc1ccccc1,17332*,-1.1,-6.1,0.9,0.8,-2.4
COc1ccc(C(=O)NCCCc2nc3ccccc3n2Cc2ccccc2C)cc1OC,5781,-19.0,12.6,-1.4,-12.9,0.0
SMILES,Bead autofluor,Anthrax LF inh2,GDH-TPI counter,FBA Mtb inh,BoNT-F LC inh,BoNT-A LC inh2
COc1cc(/C=N/Nc2nn3cnnc3c3ccccc23)ccc1O,21210*,-3.3,31.8*,-0.7,-3.2,?
CCNC(=O)C1(C)CCCN(Cc2cccc(Oc3ccccc3)c2)C1 (stereo not drawn),5914,-0.1,10.6,3.5,5.2,-1.6
Cc1c(NC(=O)NCc2ccccc2)c(=O)n(-c2ccccc2)n1C,22336*,-1.5,-3.7,1.4,2.1,2.0
CCN1CCN(S(=O)(=O)c2ccc(Cl)c(C(=O)NCc3nc4ccccc4[nH]3)c2)CC1,4092,-1.0,9.9,-1.2,-1.2,0.7
CC(C)CCNC(=O)c1cc2c(s1)-c1ccccc1S(=O)(=O)C2,4941,4.5,31.6*,15.5,-8.9,-0.6
O=C(NN1C(=O)/C(=C/c2cccs2)SC1=S)c1ccccc1,8439,21.5,11.8,-2.5,40.7*,9.6
